From PubChem BioAssay (NCATS)
Active and inactive are the calls of the source. Calls come from the whole dose curve; as a rule, active = well fitted inhibition curve with a large enough effect; inconclusive = small, poorly fitted or top-dose-only effect; inactive = flat fitted curve, though single readings scatter.

Each compound was assayed against Flap endonuclease 1 (Homo sapiens) (UniProt P39748) (assay: qHTS Validation Assay for the Inhibitors of Human Flap endonuclease 1 (FEN1) (AID 488816)). Settings: FEN1 nuclease activity, fluorogenic DNA substrate; series mostly up to 57.1 µM.
Text: The major human flap endonuclease FEN1 is an efficient structure-specific enzyme that recognizes and cleaves a 5'-unannealed DNA flap. It belongs to the RAD2 family nucleases, which are involved in DNA metabolism and are highly conserved in prokaryotes and eukaryotes. FEN1 is a key enzyme in DNA replication, repair and maintenance of genomic stability. 5'-flap removal by FEN1 is critical for Okazaki fragment processing during lagging strand DNA synthesis, long-patch base excision repair (LP BER), and regulating or facilitating recombination events. […] Deletion of the yeast FEN1 gene, i.e. rad27, results in an increased frequency of short DNA (3-32 bp) repeats, micro- and mini-satellite formation, trinucleotide repeat expansion, spontaneous recombination events, and a severe growth defect in association with cell cycle arrest in late S/G2 phase. […] Cells from fen1-/- blastocysts show increased apoptotic cell death after ionizing radiation treatment, and chicken cells lacking the fen1 gene are hypersensitive to DNA alkylating agents, e.g. methylmethane sulfonate (MMS) and N-methyl-N'-nitro-N-nitrosoguanidine (MNNG), as well as hydrogen peroxide.
FEN1 is found to be increased in many human cancers, including lung, brain cancer, gastric cancer, prostate cancer, pancreatic cancer and breast cancer. […] In particular, elevation of FEN1 in hormone refractory human prostate cancer cells correlates with resistant to various anticancer agents including ionizing radiation, doxorubicin, paclitaxel and vinblastine.
Three uL of reagents (buffer in column 3 and 4 as negative control and 10 nM FEN1 in columns 1, 2, and 5-48) were dispensed into 1,536-well black solid-bottomed plate. Compounds (23 nL) were transferred via Kalypsys pin tool equipped with 1536-pin array (10 nL slotted pins, V&P Scientific, San Diego, CA). The plates were then incubated for 15 min at room temperature, and 1 uL substrate (50 nM final concentration) were added to start the reaction read twice at 0 min read and 15 min on ViewLux reader. Throughout the screen, reagent bottle and all liquid lines were chilled and made light-tight to minimize reagent degradation. All screening operations were performed on a fully integrated robotic system (Kalypsys, San Diego, CA) containing one RX-130 and two RX-90 anthropomorphic robotic arms (Staubli, Duncan, SC). Library plates were screened starting from the lowest and proceeding to the highest concentration, and a "double-dipping" step of the highest concentration was required to access higher concentrations of compounds. Vehicle-only plates, with DMSO being pin-transferred to the entire column 5-48 compound area, were inserted uniformly at the beginning and the end of each library in order to monitor for and record any shifts in the background, which can be affected by reagent dispensers or loss in enzyme activity overtime. Screening data was corrected, normalized, and concentration-effect relationships were derived by using publicly-available curve fitting algorithms developed in-house (http://ncgc.nih.gov/pub/openhts). A four parameter Hill equation was fitted to the concentration-response data by minimizing the residual error between the modeled and observed responses.

Chain of Flap endonuclease 1 (Homo sapiens) (P39748 whole entry, looked up, the tested form may be a part): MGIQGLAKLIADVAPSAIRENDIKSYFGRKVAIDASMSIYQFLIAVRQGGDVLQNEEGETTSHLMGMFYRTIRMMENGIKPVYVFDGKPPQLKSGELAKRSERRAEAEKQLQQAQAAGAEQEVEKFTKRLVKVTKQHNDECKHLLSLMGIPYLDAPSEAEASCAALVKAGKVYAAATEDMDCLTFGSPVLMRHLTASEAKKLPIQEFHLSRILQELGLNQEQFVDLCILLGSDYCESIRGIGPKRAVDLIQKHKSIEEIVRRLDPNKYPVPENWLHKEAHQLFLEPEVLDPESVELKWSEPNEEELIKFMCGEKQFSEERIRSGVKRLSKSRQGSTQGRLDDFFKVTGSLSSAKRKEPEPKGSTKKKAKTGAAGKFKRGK

SMILES	outcome
C=C(C)[C@H]1CN[C@H](C(=O)O)[C@H]1CC(=O)O	inactive
NCCc1ccc(O)cc1	inactive
O=C(CCCN1CCC2(CC1)C(=O)NCN2c1ccccc1)c1ccc(F)cc1	inactive
CC(NC(C)(C)C)C(=O)c1cccc(Cl)c1 (stereo not given)	inactive
O=C(O)CCCc1ccc(N(CCCl)CCCl)cc1	inactive
Cc1ncsc1CCCl	inactive
O=c1[nH]oc2c1CCNC2	inactive
CC(C)c1cccc(C(C)C)c1O	inactive
O=P1(N(CCCl)CCCl)NCCCO1 (stereo not given)	inactive
COc1ccc2c(c1OC)C(=O)O[C@H]2[C@@H]1c2cc3c(cc2CCN1C)OCO3	inactive
CCCCC/C=C\C/C=C\C/C=C\C/C=C\CCCC(=O)NCC(=O)O	inactive
CN1C(=O)CCS(=O)(=O)C1c1ccc(Cl)cc1 (stereo not given)	inactive
CC(=O)N1CCN(c2ccc(OC[C@H]3CO[C@](Cn4ccnc4)(c4ccc(Cl)cc4Cl)O3)cc2)CC1	inactive
CC(C)N(CCC(C(N)=O)(c1ccccc1)c1ccccn1)C(C)C (stereo not given)	inactive
CC(C)(C)NCC(O)c1ccccc1Cl (stereo not given)	inactive
